In the supplement of paper PMC6555819 one finds PBM binding z-score data, which are given here for 40 sequences.

This test concerns VDR:RXRa (NR concentration 270 nM, RXRa partner concentration 90 nM). The test is described as follows: PBM binding z-score (relative to random genomic background probes); higher = stronger binding; sequences stand for … in GC…GCGATTGACAGCGTAGAATGAAGG
Here is the method: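 Protein-binding microarray (Agilent 4x180K custom design, double-stranded 60-nt probes: 5' GC cap, 34-nt variable region, 24-nt constant primer region; full probe sequence given). Purified or IVT nuclear receptor:RXRα heterodimers (3:1 NR:RXRα, mostly 270:90 nM) or homodimers were incubated for 1 h in PBS with 2% milk and no ligand, then detected with Alexa488 antibodies. Fluorescence from o1-orientation probes (~5 replicates averaged) was converted to z-scores against 500 random hg19 background probes. Variable regions are seed direct-repeat (DR0–DR5) sites, all their single-nucleotide variants and half-site ablations.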
With TCTGCTAGGTCAGTTAGTCAGCTAACGAGCTGCC, the PBM binding z-score was -0.204.

CGAACTAGGTCATTGACAGGACAGTGATTAGTAA came in with a PBM binding z-score of 2.47.

As for TAGCCTAGGTCATTGGCCAGTATACCACGCGAAC, the PBM binding z-score is 2.18.

CGTCAAAATTCAAGGTAACGTAACAGAAAGCAGC gave a PBM binding z-score of 0.111.

For ATCGAAAGGTCGACGAAGTGAGTATACACCGTTT, the PBM binding z-score was found to be 2.27.

On to CCTACTGGGCCAAAGGTCATTGCTTCCAATGCTC, for which the PBM binding z-score was 4.47.

In turn, TCTGCTAGGTCAGTCGGTCAGCTAACGAGCTGCC came in with a PBM binding z-score of 0.139.

As to TCTGCTAGGTCAGTTGGTCAACTAACGAGCTGCC, the PBM binding z-score is 0.33.

CCTAGTTGGTCAGGAGGTCACACAACGGATATGA displayed a PBM binding z-score of 3.97.

In turn, AGAATGAGGTTACCAAAGAGCAGGGAAACGCTTG registered a PBM binding z-score of 1.05.

For GCTTCTAGATCAAGGTTAAGAAAGACTAAGCTAA, the PBM binding z-score amounted to 0.384.

CCGACTGGGGCATAAGGTTACAATAAGCCAGCCC registered a PBM binding z-score of 0.392.

For ATATGTAGGTTACCTCCGGGTCATTCAGGCTATG, the PBM binding z-score was determined as 4.01.

For TAGCCGAGGTCATTGGGCCAGTATAGTACGCATC, the PBM binding z-score came out at 5.59.

Take CCTTACGGGTCACTGACAGGTTATAGCATTTGGA: the PBM binding z-score was found to be 3.8.

ACCTCTAGGTAAAAGTTCAGTGAATCCCGAGGAT yielded a PBM binding z-score of 0.859.

Regarding TCATATAGGTAAAGAGGTGAAAGTCCGTAAGTTA, the PBM binding z-score was determined as 1.45.

The sequence TCATATAGGTAAATGCTCGGTGAAAGTCCGATCT registered a PBM binding z-score of 1.01.

CCAGACAGGTGAGAAGGTAACTCTGCCTCGATTA displayed a PBM binding z-score of -0.12.

Take TCATATAGGTAAGAGGTGAAAGTCGGTGTGGTAA: the PBM binding z-score stood at 1.33.

Consider TATACAGGGTCAAAGGCCATAGTACGAATGTCGA, for which the PBM binding z-score was 5.08.

GCTTACGGGTCAAAGGTTATCGCATGAATAGAAT: the PBM binding z-score was 5.72.

With CAAACTAGGTCACAGAGCTCAAAGTCCGTGCGTA, the PBM binding z-score was 3.09.

For the sequence GATACAGGGTTAAGGCCAGAGTACGCGTATTGAT, the PBM binding z-score came out at 1.05.

CGTCCAAGGTCAATGCTAGGTCAGTGGAAGCATT yielded a PBM binding z-score of 4.77.

TTACCAAGGTAAGCTGAGGTCGTTGATCCAACTC returned a PBM binding z-score of 2.84.

ACACACAGGTGAGTGAAGGTAACTCAGCTGGACG gave a PBM binding z-score of -0.0221.

In turn, CCTCGGAGGACAGAAGGTCAGTGCTGTCCGCTTT came in with a PBM binding z-score of 0.863.

As for CGTCCAAGGTCAATGCTAGGTCCGTGAAAGCATT, the PBM binding z-score was found to be 3.86.

ATATGTAGGTTATCGGGTCATTCACTTTGCGCAT gave a PBM binding z-score of 3.73.

For AGAATGAGGTTACCAAAGATCAGGGTAACGCTTG, the PBM binding z-score worked out at 1.6.

On to ACTATTAGTTGACTTAAGGCAACCGATACGACGC, for which the PBM binding z-score is 0.358.

For the sequence TGTCAAAGTTCACAGGTAACGTAAGTATCCACAC, the PBM binding z-score came out at 4.54.

Sequence CGAACTAGGTCAGAATAGGACAGTGAAGGATGAT gave a PBM binding z-score of 0.491.

Sequence ACTCGGAGGACACAGGTCAGAGCTACGCCAGTGA showed a PBM binding z-score of 0.834.

As to GCTGCTAAGTCAGGTTGGTCAGCTAACGGGTACG, the PBM binding z-score is -0.547.

ATACCAAGGTGATGGTGAGGTCGTTGATACTAAC came in with a PBM binding z-score of 3.28.

CGTCCAAGGTCAATGCTAGGTTAGTGAAAGCATT gave a PBM binding z-score of 4.02.

Regarding CCTCGGAGGACAAGAGGAGGTCAGAGCTGCCAGA, the PBM binding z-score was 1.48.

Regarding CCGTGTAGGTTATGGGGCATTCAGGCAACGGTGA, the PBM binding z-score stood at 0.11.
